Experimental data taken from paper PMC7862700, “An all-to-all approach to the identification of sequence-specific readers for epigenetic DNA modifications on cytosine”.

Columns and labels:
Test in all cases: DAPPL (digital affinity profiling via proximity ligation, sequencing); 10 mM Tris-HCl pH 7.5, 50 mM NaCl, 1 mM DTT, 4% glycerol, room temperature, 30 min; GST-TFs on glutathione beads, 16-mer random dsDNA library, 0.1% formaldehyde crosslink after washing; high values mean tight binding
[1] = target: T1, FLI1 (Homo sapiens, UniProt Q01543 1-452); conditions: protein: recombinant; tags: N-terminal GST; dsDNA, one strand shown
T1 sequence: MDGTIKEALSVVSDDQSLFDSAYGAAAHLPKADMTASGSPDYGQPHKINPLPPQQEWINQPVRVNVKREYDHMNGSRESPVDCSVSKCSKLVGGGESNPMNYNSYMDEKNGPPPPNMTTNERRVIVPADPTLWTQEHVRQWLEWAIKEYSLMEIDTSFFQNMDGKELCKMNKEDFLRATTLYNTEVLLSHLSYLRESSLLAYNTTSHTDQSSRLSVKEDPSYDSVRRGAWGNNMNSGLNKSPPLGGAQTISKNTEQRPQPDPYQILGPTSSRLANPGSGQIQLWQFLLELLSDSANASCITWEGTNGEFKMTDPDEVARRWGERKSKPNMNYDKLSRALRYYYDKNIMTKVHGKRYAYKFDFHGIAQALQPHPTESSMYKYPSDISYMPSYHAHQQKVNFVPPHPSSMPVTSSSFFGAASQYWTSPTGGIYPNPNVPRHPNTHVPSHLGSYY
Method in brief: (§1)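 Binding signal is each hexamer's read frequency for a factor divided by its frequency in the tag-only sample. The factors were GST-fused human transcription factors from yeast, captured on glutathione beads, DNA-barcoded and pooled with that sample. Pools were incubated with 200 nmole of a random double-stranded 16-mer DNA library in Tris/NaCl/DTT/glycerol buffer at room temperature for 30 min, then washed, crosslinked with 0.1% formaldehyde, proximity-ligated with BsaI/T4 ligase (1 h, 37 °C), PCR-amplified and sequenced on an Illumina NextSeq500.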

[2] = target: T2, ELK1 (Homo sapiens, UniProt P19419 1-428); conditions: protein: recombinant; tags: N-terminal GST; dsDNA, one strand shown
T2 sequence: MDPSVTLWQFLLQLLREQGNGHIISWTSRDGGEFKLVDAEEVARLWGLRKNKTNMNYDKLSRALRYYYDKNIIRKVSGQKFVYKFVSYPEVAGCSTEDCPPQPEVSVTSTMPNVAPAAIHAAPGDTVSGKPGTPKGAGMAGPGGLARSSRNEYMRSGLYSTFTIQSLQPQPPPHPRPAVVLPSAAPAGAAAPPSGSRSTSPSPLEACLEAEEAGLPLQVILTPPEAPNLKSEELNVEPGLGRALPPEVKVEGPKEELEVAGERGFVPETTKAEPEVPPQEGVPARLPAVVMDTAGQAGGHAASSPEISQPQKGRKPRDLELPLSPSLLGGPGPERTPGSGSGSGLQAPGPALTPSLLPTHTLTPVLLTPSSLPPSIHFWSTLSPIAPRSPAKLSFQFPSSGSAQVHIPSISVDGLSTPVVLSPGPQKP
Method in brief: as §1

[3] = target: T3, GABPA (Homo sapiens, UniProt Q06546 1-454); conditions: protein: recombinant; tags: N-terminal GST; dsDNA, one strand shown
T3 sequence: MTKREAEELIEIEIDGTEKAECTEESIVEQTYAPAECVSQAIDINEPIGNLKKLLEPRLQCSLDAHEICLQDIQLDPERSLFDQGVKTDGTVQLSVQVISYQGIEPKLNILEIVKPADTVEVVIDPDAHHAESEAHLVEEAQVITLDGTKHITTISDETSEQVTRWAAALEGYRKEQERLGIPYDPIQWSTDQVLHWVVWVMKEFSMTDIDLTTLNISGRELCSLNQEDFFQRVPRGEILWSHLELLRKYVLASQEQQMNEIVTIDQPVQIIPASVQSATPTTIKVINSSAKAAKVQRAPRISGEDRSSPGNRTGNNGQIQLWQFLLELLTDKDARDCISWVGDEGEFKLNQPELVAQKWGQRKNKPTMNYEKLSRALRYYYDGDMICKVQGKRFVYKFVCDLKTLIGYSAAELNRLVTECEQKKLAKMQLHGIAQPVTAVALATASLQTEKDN
Method in brief: as §1

[4] = target: T4, ERG (Homo sapiens, UniProt P11308 1-479); conditions: protein: recombinant; tags: N-terminal GST; dsDNA, one strand shown
T4 sequence: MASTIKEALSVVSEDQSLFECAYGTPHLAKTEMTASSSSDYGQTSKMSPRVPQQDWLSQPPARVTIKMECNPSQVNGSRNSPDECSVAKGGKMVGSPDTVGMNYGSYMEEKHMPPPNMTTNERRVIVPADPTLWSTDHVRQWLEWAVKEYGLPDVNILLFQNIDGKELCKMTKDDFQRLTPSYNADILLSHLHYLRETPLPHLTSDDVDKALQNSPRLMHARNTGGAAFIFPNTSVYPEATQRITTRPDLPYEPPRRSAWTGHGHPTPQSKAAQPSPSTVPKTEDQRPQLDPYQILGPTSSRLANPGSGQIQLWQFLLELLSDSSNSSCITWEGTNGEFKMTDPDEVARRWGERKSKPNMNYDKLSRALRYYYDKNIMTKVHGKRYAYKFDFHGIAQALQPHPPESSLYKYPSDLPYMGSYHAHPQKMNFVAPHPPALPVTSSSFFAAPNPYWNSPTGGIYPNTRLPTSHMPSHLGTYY
Method in brief: as §1

[5] = target: ELF1 (Homo sapiens, UniProt P32519 1-619); conditions: protein: recombinant; tags: N-terminal GST; dsDNA, one strand shown
Method in brief: as §1

[6] = target: T5, EHF (Homo sapiens, UniProt Q9NZC4 1-300); conditions: protein: recombinant; tags: N-terminal GST; dsDNA, one strand shown
T5 sequence: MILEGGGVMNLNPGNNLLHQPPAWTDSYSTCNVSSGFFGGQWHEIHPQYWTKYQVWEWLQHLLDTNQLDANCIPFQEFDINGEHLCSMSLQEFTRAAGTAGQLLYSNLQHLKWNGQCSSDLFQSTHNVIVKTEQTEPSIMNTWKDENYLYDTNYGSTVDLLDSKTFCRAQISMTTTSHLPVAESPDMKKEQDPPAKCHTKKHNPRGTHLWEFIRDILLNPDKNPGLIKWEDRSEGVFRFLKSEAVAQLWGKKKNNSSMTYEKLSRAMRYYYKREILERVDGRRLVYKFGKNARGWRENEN
Method in brief: as §1

[7] = target: SPI1 (Homo sapiens, UniProt P17947 1-270); conditions: protein: recombinant; tags: N-terminal GST; dsDNA, one strand shown
Method in brief: as §1

[8] = target: SPIB (Homo sapiens, UniProt Q01892 1-262); conditions: protein: recombinant; tags: N-terminal GST; dsDNA, one strand shown
Method in brief: as §1

[9] = target: T6, ELK3 (Homo sapiens, UniProt P41970 1-407); conditions: protein: recombinant; tags: N-terminal GST; dsDNA, one strand shown
T6 sequence: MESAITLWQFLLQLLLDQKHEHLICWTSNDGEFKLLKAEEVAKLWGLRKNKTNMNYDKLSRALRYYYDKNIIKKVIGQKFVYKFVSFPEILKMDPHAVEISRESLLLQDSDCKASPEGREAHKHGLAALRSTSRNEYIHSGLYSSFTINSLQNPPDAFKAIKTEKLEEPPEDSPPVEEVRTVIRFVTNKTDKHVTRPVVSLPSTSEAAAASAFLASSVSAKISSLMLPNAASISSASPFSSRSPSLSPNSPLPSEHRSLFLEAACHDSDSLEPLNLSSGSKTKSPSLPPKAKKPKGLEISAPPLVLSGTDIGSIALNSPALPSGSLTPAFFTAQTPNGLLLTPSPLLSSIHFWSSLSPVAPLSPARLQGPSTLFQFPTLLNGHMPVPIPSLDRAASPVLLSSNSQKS
Method in brief: as §1

[10] = target: T7, FEV (Homo sapiens, UniProt Q99581 1-238); conditions: protein: recombinant; tags: N-terminal GST; dsDNA, one strand shown
T7 sequence: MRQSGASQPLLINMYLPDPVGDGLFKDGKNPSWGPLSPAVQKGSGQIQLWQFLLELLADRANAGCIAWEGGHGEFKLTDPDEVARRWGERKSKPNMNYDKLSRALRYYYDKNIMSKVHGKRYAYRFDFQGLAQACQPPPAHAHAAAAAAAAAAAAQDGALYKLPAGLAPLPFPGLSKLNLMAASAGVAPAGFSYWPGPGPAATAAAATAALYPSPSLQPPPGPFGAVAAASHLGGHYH
Method in brief: as §1

[11] = target: ETV5 (Homo sapiens, UniProt P41161 1-510); conditions: protein: recombinant; tags: N-terminal GST; dsDNA, one strand shown
Method in brief: as §1

[12] = target: HSF1 (Homo sapiens, UniProt Q00613 1-529); conditions: protein: recombinant; tags: N-terminal GST; chain copies: 3; dsDNA, one strand shown
Method in brief: as §1

[13] = target: T8, SPIC (Homo sapiens, UniProt Q8N5J4 1-248); conditions: protein: recombinant; tags: N-terminal GST; dsDNA, one strand shown
T8 sequence: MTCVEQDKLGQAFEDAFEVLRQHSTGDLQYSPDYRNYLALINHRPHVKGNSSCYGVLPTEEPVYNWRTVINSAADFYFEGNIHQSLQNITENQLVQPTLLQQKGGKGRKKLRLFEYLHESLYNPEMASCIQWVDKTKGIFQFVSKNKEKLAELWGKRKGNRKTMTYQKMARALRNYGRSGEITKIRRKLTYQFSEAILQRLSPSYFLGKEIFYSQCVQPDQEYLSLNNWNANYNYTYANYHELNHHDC
Method in brief: as §1

[14] = target: ELF4 (Homo sapiens, UniProt Q99607 1-663); conditions: protein: recombinant; tags: N-terminal GST; dsDNA, one strand shown
Method in brief: as §1

[15] = target: T9, ELK4 (Homo sapiens, UniProt P28324-2 1-405); conditions: protein: recombinant; tags: N-terminal GST; dsDNA, one strand shown
T9 sequence: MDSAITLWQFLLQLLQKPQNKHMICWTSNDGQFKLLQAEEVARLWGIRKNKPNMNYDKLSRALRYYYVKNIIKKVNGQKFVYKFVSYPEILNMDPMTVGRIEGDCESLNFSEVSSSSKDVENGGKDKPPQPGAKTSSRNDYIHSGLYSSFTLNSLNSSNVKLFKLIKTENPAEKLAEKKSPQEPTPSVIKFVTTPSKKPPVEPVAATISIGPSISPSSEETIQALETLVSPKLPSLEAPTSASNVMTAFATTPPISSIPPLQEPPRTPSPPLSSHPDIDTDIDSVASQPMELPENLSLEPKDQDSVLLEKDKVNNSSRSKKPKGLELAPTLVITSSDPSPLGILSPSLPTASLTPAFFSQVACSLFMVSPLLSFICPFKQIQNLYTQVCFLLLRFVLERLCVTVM
Method in brief: as §1

[16] = target: T10, ETV2 (Homo sapiens, UniProt O00321 1-342); conditions: protein: recombinant; tags: N-terminal GST; dsDNA, one strand shown
T10 sequence: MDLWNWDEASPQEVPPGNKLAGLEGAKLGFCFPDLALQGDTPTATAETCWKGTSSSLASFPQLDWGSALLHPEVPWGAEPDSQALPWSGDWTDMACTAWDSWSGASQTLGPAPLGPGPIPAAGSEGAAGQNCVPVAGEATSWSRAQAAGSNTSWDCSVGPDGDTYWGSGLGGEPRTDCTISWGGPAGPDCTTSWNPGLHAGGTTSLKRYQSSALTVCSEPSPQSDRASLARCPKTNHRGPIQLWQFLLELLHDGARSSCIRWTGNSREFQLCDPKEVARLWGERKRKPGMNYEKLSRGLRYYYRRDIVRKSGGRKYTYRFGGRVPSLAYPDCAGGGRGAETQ
Method in brief: as §1

[17] = target: T11, ELF3 (Homo sapiens, UniProt P78545 1-371); conditions: protein: recombinant; tags: N-terminal GST; dsDNA, one strand shown
T11 sequence: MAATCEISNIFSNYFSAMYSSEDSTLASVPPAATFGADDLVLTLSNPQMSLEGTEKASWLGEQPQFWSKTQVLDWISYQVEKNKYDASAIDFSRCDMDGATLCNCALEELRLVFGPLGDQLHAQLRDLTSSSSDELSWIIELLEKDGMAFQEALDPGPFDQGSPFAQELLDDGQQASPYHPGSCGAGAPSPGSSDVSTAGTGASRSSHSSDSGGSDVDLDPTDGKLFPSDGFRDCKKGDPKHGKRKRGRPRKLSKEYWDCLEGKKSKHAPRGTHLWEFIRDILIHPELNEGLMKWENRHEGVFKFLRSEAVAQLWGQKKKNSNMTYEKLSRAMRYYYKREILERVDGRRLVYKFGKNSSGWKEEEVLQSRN
Method in brief: as §1

[18] = target: CRX (Homo sapiens, UniProt O43186 1-299); conditions: protein: recombinant; tags: N-terminal GST; dsDNA, one strand shown
Method in brief: as §1

[19] = target: ETV1 (Homo sapiens, UniProt P50549 1-477); conditions: protein: recombinant; tags: N-terminal GST; dsDNA, one strand shown
Method in brief: as §1

Sequence of ELF1 (P32519 whole entry): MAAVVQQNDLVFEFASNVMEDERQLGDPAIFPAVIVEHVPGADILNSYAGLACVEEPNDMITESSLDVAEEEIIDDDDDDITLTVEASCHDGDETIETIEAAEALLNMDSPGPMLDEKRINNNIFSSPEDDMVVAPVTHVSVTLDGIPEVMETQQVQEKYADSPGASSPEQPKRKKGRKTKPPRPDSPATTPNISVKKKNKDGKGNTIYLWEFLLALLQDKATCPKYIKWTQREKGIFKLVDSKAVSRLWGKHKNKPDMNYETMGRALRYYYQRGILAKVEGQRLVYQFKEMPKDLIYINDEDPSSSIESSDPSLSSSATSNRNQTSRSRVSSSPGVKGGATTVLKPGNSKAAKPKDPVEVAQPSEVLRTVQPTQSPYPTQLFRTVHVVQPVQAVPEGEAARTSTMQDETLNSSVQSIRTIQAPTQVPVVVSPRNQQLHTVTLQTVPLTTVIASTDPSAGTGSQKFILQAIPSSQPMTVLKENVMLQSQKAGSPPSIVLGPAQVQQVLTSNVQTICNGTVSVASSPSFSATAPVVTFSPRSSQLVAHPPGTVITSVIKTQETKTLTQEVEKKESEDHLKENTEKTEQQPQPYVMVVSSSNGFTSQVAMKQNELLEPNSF
Sequence of HSF1 (Q00613 whole entry): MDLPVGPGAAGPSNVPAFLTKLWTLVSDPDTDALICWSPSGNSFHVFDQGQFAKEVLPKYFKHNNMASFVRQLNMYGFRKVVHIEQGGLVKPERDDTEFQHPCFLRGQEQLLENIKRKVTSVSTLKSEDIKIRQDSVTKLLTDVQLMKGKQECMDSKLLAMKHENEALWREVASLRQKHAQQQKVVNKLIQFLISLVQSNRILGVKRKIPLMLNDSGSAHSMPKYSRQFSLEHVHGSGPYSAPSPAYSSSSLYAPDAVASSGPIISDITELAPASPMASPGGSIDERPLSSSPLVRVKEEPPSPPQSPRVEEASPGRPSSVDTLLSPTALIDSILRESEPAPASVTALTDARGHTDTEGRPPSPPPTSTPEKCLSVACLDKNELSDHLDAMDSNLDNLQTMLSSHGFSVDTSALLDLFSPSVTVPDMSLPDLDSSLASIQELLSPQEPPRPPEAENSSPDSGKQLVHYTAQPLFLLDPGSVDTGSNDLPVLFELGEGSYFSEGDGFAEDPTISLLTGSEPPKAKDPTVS
Sequence of SPIB (Q01892 whole entry): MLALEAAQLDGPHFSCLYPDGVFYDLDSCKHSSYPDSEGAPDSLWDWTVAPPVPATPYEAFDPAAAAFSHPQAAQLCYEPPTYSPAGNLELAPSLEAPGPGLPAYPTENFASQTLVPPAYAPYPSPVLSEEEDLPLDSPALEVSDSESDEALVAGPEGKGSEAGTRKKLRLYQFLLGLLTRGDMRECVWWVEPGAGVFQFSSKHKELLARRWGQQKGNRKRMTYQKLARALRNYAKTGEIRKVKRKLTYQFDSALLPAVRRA
Sequence of CRX (O43186 whole entry): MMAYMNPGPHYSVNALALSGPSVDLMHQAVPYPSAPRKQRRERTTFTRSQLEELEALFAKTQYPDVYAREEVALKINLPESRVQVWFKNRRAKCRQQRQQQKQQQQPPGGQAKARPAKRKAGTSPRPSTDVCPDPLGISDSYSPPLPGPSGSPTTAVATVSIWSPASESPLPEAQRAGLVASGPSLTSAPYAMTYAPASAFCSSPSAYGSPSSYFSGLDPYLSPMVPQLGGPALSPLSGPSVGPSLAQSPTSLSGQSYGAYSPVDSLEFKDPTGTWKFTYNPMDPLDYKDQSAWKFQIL
Sequence of ELF4 (Q99607 whole entry): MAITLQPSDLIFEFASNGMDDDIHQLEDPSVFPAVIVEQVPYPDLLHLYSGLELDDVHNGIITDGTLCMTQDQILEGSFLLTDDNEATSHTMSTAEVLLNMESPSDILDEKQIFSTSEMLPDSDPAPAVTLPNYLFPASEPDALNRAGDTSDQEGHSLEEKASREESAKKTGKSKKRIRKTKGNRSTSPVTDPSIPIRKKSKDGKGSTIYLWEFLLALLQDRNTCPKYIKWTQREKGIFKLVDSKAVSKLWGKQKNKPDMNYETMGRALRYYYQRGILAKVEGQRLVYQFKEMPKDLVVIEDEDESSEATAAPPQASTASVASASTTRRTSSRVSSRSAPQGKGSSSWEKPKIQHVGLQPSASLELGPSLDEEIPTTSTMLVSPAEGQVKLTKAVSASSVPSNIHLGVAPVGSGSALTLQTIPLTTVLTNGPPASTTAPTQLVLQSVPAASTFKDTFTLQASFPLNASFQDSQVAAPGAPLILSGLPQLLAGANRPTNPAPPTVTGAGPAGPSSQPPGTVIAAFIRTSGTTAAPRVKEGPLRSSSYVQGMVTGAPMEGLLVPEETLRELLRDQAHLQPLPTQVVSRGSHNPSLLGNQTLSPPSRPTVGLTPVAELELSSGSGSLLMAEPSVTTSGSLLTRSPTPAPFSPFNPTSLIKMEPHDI
Sequence of ETV5 (P41161 whole entry): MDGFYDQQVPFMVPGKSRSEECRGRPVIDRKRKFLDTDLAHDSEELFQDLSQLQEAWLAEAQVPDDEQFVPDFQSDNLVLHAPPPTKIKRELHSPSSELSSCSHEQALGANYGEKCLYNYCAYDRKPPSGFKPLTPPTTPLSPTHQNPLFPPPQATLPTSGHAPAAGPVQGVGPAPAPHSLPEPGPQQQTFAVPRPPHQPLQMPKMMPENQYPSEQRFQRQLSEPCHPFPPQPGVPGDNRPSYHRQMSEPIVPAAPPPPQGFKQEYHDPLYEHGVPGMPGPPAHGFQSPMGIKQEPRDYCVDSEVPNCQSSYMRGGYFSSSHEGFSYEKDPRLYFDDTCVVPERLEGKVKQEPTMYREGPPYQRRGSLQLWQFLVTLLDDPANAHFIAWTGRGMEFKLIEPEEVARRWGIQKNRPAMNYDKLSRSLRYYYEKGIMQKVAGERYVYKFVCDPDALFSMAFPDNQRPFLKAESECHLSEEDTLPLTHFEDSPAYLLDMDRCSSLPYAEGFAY
Sequence of ETV1 (P50549 whole entry): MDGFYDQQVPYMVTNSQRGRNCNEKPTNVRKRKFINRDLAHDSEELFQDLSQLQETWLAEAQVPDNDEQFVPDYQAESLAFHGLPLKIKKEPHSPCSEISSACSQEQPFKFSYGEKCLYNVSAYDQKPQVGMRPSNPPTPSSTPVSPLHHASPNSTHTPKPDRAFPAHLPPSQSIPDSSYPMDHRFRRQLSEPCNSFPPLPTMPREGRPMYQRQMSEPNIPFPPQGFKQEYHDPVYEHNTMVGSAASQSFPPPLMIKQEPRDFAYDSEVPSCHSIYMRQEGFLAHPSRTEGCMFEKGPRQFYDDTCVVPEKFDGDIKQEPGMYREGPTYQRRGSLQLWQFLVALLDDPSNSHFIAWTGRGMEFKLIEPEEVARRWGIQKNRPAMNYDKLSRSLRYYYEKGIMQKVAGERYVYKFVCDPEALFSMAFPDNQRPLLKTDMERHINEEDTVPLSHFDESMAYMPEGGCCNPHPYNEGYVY

TGATGA
binding signal [1]: 1.38 fold enrichment (6-mer frequency, TF over GST control)
binding signal [2]: 1.39 fold enrichment (6-mer frequency, TF over GST control)
binding signal [3]: 1.46 fold enrichment (6-mer frequency, TF over GST control)
binding signal [4]: 1.28 fold enrichment (6-mer frequency, TF over GST control)
binding signal [5]: 1.35 fold enrichment (6-mer frequency, TF over GST control)
binding signal [6]: 1.32 fold enrichment (6-mer frequency, TF over GST control)
binding signal [7]: 1.2 fold enrichment (6-mer frequency, TF over GST control)
binding signal [8]: 1.33 fold enrichment (6-mer frequency, TF over GST control)
binding signal [9]: 1.28 fold enrichment (6-mer frequency, TF over GST control)
binding signal [10]: 1.25 fold enrichment (6-mer frequency, TF over GST control)
binding signal [11]: 1.32 fold enrichment (6-mer frequency, TF over GST control)
binding signal [12]: 1.16 fold enrichment (6-mer frequency, TF over GST control)
binding signal [13]: 1.14 fold enrichment (6-mer frequency, TF over GST control)
binding signal [14]: 1.44 fold enrichment (6-mer frequency, TF over GST control)
binding signal [15]: 1.46 fold enrichment (6-mer frequency, TF over GST control)
binding signal [16]: 1.33 fold enrichment (6-mer frequency, TF over GST control)
binding signal [17]: 1.4 fold enrichment (6-mer frequency, TF over GST control)
binding signal [18]: 1.24 fold enrichment (6-mer frequency, TF over GST control)
binding signal [19]: 1.27 fold enrichment (6-mer frequency, TF over GST control)
